Screening data (PubChem)
A selection: hits, their analogues and other compounds. The true share with any hit is near 2.6%.
PAFAH1B3 inh: inhibitors of human PAFAH1B3; Q15102; recombinant PAFAH1B3, FP-rhodamine probe, fluorescence polarization; inhibition, % at 3.39 µM; actives 0.28% (n = 340,000);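 active means inhibition above the screen-wide average of all tested compounds plus 3 SD, cut at about 25% in these data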
PKA-R1A act: activators of PKA-R1A complex; actives 0.083% (n = 340,000); P00514+P68181; PKA-R1A dissociation, Cy5-IP20 fluorescence polarization; scaled: DMSO 0%, 113 µM cGMP 100%; AID 504707; activation, % at 11.4 µM;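 active means percent activation above the mean of all tested compounds plus 3 SD, cut at about 19% in these data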;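 further: higher means more PKAc released from R1A so a rise in polarization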
pPAFAH FP inh: inhibitors of human plasma PAF acetylhydrolase (pPAFAH). recombinant pPAFAH, FP-rhodamine probe fluorescence polarization. inhibition, % at 3.39 µM. actives 1.5% (n = 330,000). AID 463082;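 active means inhibition above the mean inhibition across the screen plus 3 SD, cut at about 25% in these data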;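 further: inhibitors block binding of the rhodamine activity-based probe so polarization drops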
PKA-R2B act: activators of human PKA-R2B complex | P22694+P31323 | PKA-R2B holoenzyme dissociation, Cy5-IP20 fluorescence polarization; R2B truncated from residue 108, S112A mutant; 0% DMSO only, 100% 113 µM cGMP | activation, % at 11.4 µM | actives 0.079% (n = 340,000) | AID 504700;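 active means activation above a cutoff set at the mean over all compounds plus 3 SD, cut at about 18% in these data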;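 further: higher means more holoenzyme dissociation and a rise in polarization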
Target sequence (P31323 whole entry, looked up, other chains not shown, the tested form may be a part): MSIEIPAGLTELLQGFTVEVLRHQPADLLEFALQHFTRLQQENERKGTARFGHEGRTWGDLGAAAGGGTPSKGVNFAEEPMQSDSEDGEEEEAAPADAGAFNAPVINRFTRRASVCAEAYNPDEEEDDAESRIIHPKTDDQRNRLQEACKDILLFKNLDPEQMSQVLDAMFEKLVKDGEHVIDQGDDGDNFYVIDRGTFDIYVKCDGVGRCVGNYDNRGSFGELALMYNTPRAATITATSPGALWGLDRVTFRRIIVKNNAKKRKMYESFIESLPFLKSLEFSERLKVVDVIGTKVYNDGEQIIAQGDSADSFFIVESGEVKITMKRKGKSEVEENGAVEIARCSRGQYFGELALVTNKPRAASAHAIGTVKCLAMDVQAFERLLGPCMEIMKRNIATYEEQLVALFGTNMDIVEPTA
PAFAH2 FP inh: PAFAH2 (human) inhibition; Q99487; recombinant PAFAH2, FP-rhodamine activity probe, fluorescence polarization; inhibition, % at 3.39 µM; actives 0.99% (n = 340,000); AID 492956;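 active means inhibition above the mean over all tested compounds plus 3 SD, cut at about 30% in these data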;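 further: inhibitors block probe labeling of enzyme so polarization drops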
PAFAH1B2 inh: inhibitors of human PAFAH1B2. P68402. actives 1.2% (n = 340,000). recombinant PAFAH1B2, FP-rhodamine activity probe, fluorescence polarization. inhibition, % at 3.39 µM;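 active means inhibition above the mean of all tested compounds plus 3 SD, cut at about 24% in these data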
A number is an active result; . = inactive; / = no result shown.

SMILES | PAFAH1B3 inh | PKA-R1A act | pPAFAH FP inh | PKA-R2B act | PAFAH2 FP inh | PAFAH1B2 inh
Cc1ccc2c(c1)C1C=CCC1C(C(=O)NCCCN1CCOCC1)N2 (stereo not drawn) | . | . | . | . | . | .
Cc1cc(C)c(S(=O)(=O)N2CCC3(CC2)OCCN3S(=O)(=O)c2cccs2)c(C)c1 | . | . | / | . | . | .
Cc1cc(C(=O)CN2C(=O)C(=O)N(Cc3ccccc3)C2=O)c(C)n1CC1COc2ccccc2O1 (stereo not drawn) | . | . | . | . | . | .
CCOC(=O)N/N=C/c1ccc(OCCSc2ccc(Cl)cc2)c(OC)c1 | . | . | 34.4 | . | . | .
COc1ccc(CNC(=O)C(=O)NCCC2CCCCN2S(=O)(=O)c2cccs2)cc1 (stereo not drawn) | . | . | . | . | . | 25
CC(C)(C)c1ccc(OCC(=O)N(Cc2cccs2)C2CCS(=O)(=O)C2)cc1 (stereo not drawn) | . | . | . | . | . | 29.1
CC1CCCC(C)N1C(=O)CSc1nc(N)c(-c2ccccc2)c(=O)[nH]1 (stereo not drawn) | . | . | . | . | . | 25
Cc1nc(N2CCN(C(=O)c3ccco3)CC2)[nH]c(=O)c1C | . | . | . | . | . | .
CC(C)(CO)NC(=O)C12CC3CC(CC(Br)(C3)C1)C2 | . | . | . | . | . | 26.1
O=C(c1cc(COc2ccc(F)cc2Cl)on1)N1CCN(C2CCCCC2)C(=O)C1 | . | . | . | . | . | .
C[C@H](CO)N1C[C@H](C)[C@@H](CN(C)C(=O)Nc2ccc3c(c2)OCO3)Oc2c(NC(=O)Nc3ccc(C(F)(F)F)cc3)cccc2C1=O | . | . | . | . | . | 28
NS(=O)(=O)c1cccc(NC(=O)COC(=O)CCSc2ccccc2)c1 | . | . | 25 | . | . | .
COc1cc(/C=C/C(=O)OCC(=O)c2ccc(OC(F)F)cc2)ccc1O | . | . | . | . | . | .
Cn1c(SCC(=O)c2ccc(-c3ccccc3)cc2)nnc1-c1ccco1 | . | . | 30 | . | . | .
S=c1[nH]nc(CSCCOc2ccc(Cl)cc2Cl)o1 | . | . | . | . | . | 34
CN(C)C(=O)CSc1nc(-c2ccccc2)nc2c1CCCC2 | . | . | . | . | . | .
Cc1ccccc1NS(=O)(=O)c1ccc(C(=O)N2CC(C)OC(C)C2)cc1 (stereo not drawn) | . | . | . | . | . | .
CCn1nc(C)cc1C(=O)NC1CCCc2c1cnn2-c1cc(F)cc(F)c1 (stereo not drawn) | . | . | / | . | . | .
C=C(C)C(COc1c2occc2cc2ccc(=O)oc12)OC(C)(C)C(O)COc1c2occc2cc2ccc(=O)oc12 (stereo not drawn) | . | . | . | . | . | 66
COc1ccc(CN(C)CCCn2cnc3c(OC)ncnc32)cc1OC | / | . | / | . | / | /
Cc1ccc(C2C(C#N)=C(N)SC(N)=C2C#N)o1 | / | / | 29 | / | / | /
O=C(CNS(=O)(=O)c1ccccc1)NCC(=O)OCc1ccc(Cl)cc1 | . | . | . | . | . | 27
O=C(COC(=O)Cc1ccc(Br)cc1)NC12CC3CC(CC(C3)C1)C2 | . | . | 26 | . | . | 38
O=C1C2CCCCN2C(=O)N1CCCCN1CCN(c2cccc(Br)c2)CC1 (stereo not drawn) | . | . | 28.2 | . | . | .
NC1=NC(=O)/C(=C/c2ccc(Br)cc2)S1 | . | . | . | . | . | .
SMILES | PAFAH1B3 inh | PKA-R1A act | pPAFAH FP inh | PKA-R2B act | PAFAH2 FP inh | PAFAH1B2 inh
O=C(COC(=O)c1cc[n+]([O-])cc1)Nc1ccc2c(c1)OCCO2 | . | . | . | . | . | .
C[C@@H]1CN([C@@H](C)CO)C(=O)CCCn2nncc2CO[C@H]1CN(C)S(=O)(=O)c1ccc2ccccc2c1 | / | . | / | . | / | /
O=C(N/N=C/c1ccc(OCc2ccccc2)cc1)c1ccncc1 | . | . | . | . | . | .
COCC(=O)Nc1ccc([N+](=O)[O-])cc1OC | . | . | . | . | . | .
Cc1ccc(S(=O)(=O)Nc2cccc(Cl)c2)cc1NC(=O)C1CC1 | . | . | 34 | . | . | .
O=C(CN1CSCC1=O)N1CCN(S(=O)(=O)c2ccc(Cl)cc2)CC1 | . | . | . | . | . | 29
CSc1ccc(CCNC(=O)CN2C(=O)CCSc3ccccc32)cc1 | . | . | . | . | . | .
COCCNC(=O)CSc1ccccc1C(=O)NC1CCCc2ccccc21 (stereo not drawn) | . | . | . | . | . | .
CC(=O)Nc1ccc(NC(=O)C(C)Sc2nnc(-c3cccs3)o2)cc1 (stereo not drawn) | . | . | . | . | . | .
